Pf growth 48h: P. falciparum growth inhibition at 48 hours (one generation). P. falciparum luciferase growth in erythrocytes, 48 h. Potency, µM (series often up to 28.7 µM), for the others: top-dose activity change, negative = inhibition, usual class: inhibitors. actives 5.9% (n = 310,000). AID 504832; note: potency is the fitted concentration of half-maximal effect
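Cell-based growth assay: transgenic P. falciparum expressing firefly luciferase, cultured in red cells within RPMI 1640 containing 0.5% w/v Albumax, 24 mM bicarbonate and gentamycin. A drop in luciferase activity indicates inhibition.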
Lassa entry inh: blocks Lassa virus binding to or entry into cells. Lassa virus pseudotype entry inhibition, cell reporter. Potency, µM (doses to about 37.9 µM), without a hit: top-dose activity change, negative = inhibition, usual class: inhibitors. actives 1.2% (n = 300,000); calls by dose curve; tested in HEK293 cells; note: potency is the fitted concentration of half-maximal effect; nearly all actives have a fitted effect of over 50% in size
HCV inh: inhibitors of hepatitis C virus infection. actives 3.4% (n = 340,000). Potency, µM (top dose mostly 41.8 µM), inactives show at the highest dose activity change, negative = inhibition, usual class: inhibitors. Huh7.5.1 HCVcc-Cre infection, luciferase reporter, 44 h; note: potency is the fitted concentration of half-maximal effect
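Seed cells (1,000/well) for 4 h; treat with compound and infect with HCVcc-Cre, moi about 0.5. Incubate 44 h, then detect luciferase activity.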
HCMV inh: blocks human cytomegalovirus replication | HFF cells, HCMV-luciferase reporter, 72 h; stronger effect = lower value | activity change, negative = inhibition, % at 57.5 µM | actives 4.5% (n = 410,000); in the data active = activity change below about -60%; inconclusive = no clear call, values can overlap the other calls; inactive = above about -39%
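Cell-based, HFFs, 1000 cells/well, 16 h 37C; cpds in DMSO + HCMV-luc, MOI 1 PFU/cell; 72 h 37C; OneGlo luminescence after 5 min RT; norm. to buffer vs Salinomycin 10uM.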
MARV entry inh: blocks Marburg virus binding to or entry into cells. actives 1.8% (n = 300,000). AID 540276. Potency, µM (top dose mostly 37.8 µM), for inactives: at the top dose activity change, negative = inhibition, hits mostly inhibitors. Marburg virus pseudotyped entry inhibition, cell reporter; calls by dose curve; tested in HEK293 cells; note: potency is the fitted concentration of half-maximal effect
Pf growth 96h: inhibits malaria parasite growth, 96 h; P. falciparum luciferase reporter growth, 96 h; Potency, µM (highest dose often 28.7 µM), without a hit: at the top dose activity change, negative = inhibition, hits mostly inhibitors; AID 504834; actives 6.9% (n = 320,000); note: potency is the fitted concentration of half-maximal effect
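Delayed-death screen, second-generation endpoint: infected erythrocytes, 2% hematocrit, 0.05% parasitemia final; 96 hours at 37 C, 5% CO2; luciferase detection reagent; luminescence decrease equals reduced growth.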
* hit, by the source's call; i = inactive; ? = inconclusive; / = not tested or not shown; + = active, no number; [ ] = another dose, or the depositor's remark. Shown are actives, neighbours in structure and some others; about 14% of the full set was active somewhere. Unless noted, calls come from the whole dose curve; as a rule, active = well fitted inhibition curve with a large enough effect; inconclusive = small, poorly fitted or top-dose-only effect, or another doubt; inactive = no such curve, though single readings can be large or run the other way. % is set by controls: 0 for no effect and ±100 for the full control effect.

SMILES	Pf growth 48h	Lassa entry inh	HCV inh	HCMV inh	MARV entry inh	Pf growth 96h
CCOC(=O)C1CCCN(C2=NC(=O)/C(=C/c3ccc(N(C)C)cc3)S2)C1 (stereo unspecified)	6.57µM*	?	-15.6%	23.4	-10.7%[46.1 µM]	26.0%
COc1cccc(NC(=O)CCNS(=O)(=O)c2ccc3c(c2)CC(C)N3C(=O)C2CC2)c1 (stereo unspecified)	1.4%	/	2.5%	-70.8*	/	50.7%
Cc1ccc(OCCN2CCN(c3ncnc4sc(C)c(C)c34)CC2)cc1	/	?	2.51µM*	-98.8*	?	?
Cc1cc(NC(=O)Cc2ccccc2)c2ccccc2n1	-13.6%	/	?	-85.8*	/	?
CCCOc1ccc(-c2c(C(=O)N/N=C(\C)c3ccncc3)nnn2-c2nonc2N)cc1	?	-4.9%[46.1 µM]	-20.5%	29.5	?	9.28µM*
Cc1cccc(CN2CCc3c(OCC(=O)NCc4ccco4)cccc3C2=O)c1	11.7µM*	?	-25.6%	-20.8	8.6%	9.28µM*
CS(=O)(=O)c1ncc(Cl)c(C(=O)Nc2ccc3ccccc3c2)n1	1.1%	?	11.2µM*	-98.0*	8.91µM*	6.3%
CCOc1ccc(C(=O)Nc2ccc(-c3nc4ccccc4s3)c(C)c2)cc1OCC	/	?	/	69.6	/	/
O=C(NC1CC1)C1C2C3C4CC5C3C5C4C12 (stereo unspecified)	5.86µM*	-19.0%	16.9%	-6.1	15.1%	6.9%
NNC(=O)c1ccc(Cn2cc(Cl)cn2)o1	-5.1%	/	10.6%	-21.5	/	31.1%
COc1ccc(CCN2C(=O)c3oc4ccc(F)cc4c(=O)c3C2c2ccc(C(C)(C)C)cc2)cc1 (stereo unspecified)	/	?	/	-0.4	-4.2%[46.1 µM]	/
C[C@@H]1CCCN1[C@@H]1C[S+](=O)([O-])N[C@@H]1COCc1ccccc1	/	6.6%[46.1 µM]	/	/	/	/
CC(=O)OC1CCC2(C)C(COc3ccc4ccc(=O)oc4c3)C(C)(O)CCC2C1(C)C (stereo unspecified)	?	?	?	57.1	?	9.28µM*
CCCCC(=O)NC(c1ccc(C(C)C)cc1)c1ccc2cccnc2c1O (stereo unspecified)	1.65µM*	/	2.82µM*	-102.9*	/	17.0%
C=CCN(c1ccc(F)cc1)S(=O)(=O)c1cc(C(=O)NC2CCC(O)CC2)ccc1Cl (stereo unspecified)	?	/	?	27.4	/	5.22µM*
O=C(Nc1cccc(F)c1)C1CCN(S(=O)(=O)c2ccc3[nH]c4c(c3c2)CCCCC4)CC1	/	?	/	+	/	/
Cc1ccc(Oc2ccc(C(=O)NCc3ccncc3)cc2)cc1	?	8.91µM*	3.16µM*	-82.7*	?	?
COCCNC(=O)CN1C(=O)COc2ccc(S(=O)(=O)N3CCCC3)cc21	/	0.1%[46.1 µM]	/	-1.4	?	/
Cc1ccccc1-n1c2nc(=O)[nH]c(=O)c-2cc2c(Cl)cccc21	/	-22.8%[46.1 µM]	/	-9.5	/	/
CCOC(=O)[C@H](CCc1ccccc1)N[C@@H](C)C(=O)N1[C@H](C(=O)O)C[C@@H]2CCC[C@@H]21	/	/	-23.1%	9.3	/	/
Cc1ccc(-c2nn3c(C)nnc3s2)cc1NC(=O)c1ccc(-c2cccc(Cl)c2)o1	/	?	?	?	9.2µM*	?
O=C(Oc1ccc2ccccc2c1Br)N1CCCCCC1	0.7%	3.26µM*	-3.5%	-82.1*	1.16µM*	i
COc1ccc(C(=O)c2c3ccc([N+](=O)[O-])cc3[n+]([O-])n2CCCC(N)=O)cc1	?	/	?	-11.0	/	?
C/C(CCC(=O)OC[C@H]1O[C@H](C#Cc2ccccc2)C=C[C@@H]1Oc1ccc(C)cc1)=N\OC[C@@H](O)COCc1ccco1	/	/	/	/	-9.6%[14.2 µM]	/
Cc1cc(C)n(CCNC(=O)[C@H]2O[C@@H](n3ccc(N)nc3=O)[C@H](O)[C@@H]2O)n1	/	/	/	-24.8	/	/
SMILES	Pf growth 48h	Lassa entry inh	HCV inh	HCMV inh	MARV entry inh	Pf growth 96h
O=C1/C(=C/c2cccs2)SC(=S)N1CCCC(=O)N(CCO)c1ccccc1	?	?	8.8%	-97.6*	3.7%[46.1 µM]	-14.5%
CCCCc1c(-c2cccc(F)c2)ncn1CCc1ccccc1OC	/	/	/	-61.1*	/	/
C=CCn1c(=O)c(C(=O)NC(C)c2ccccc2)c(O)c2ccccc21 (stereo unspecified)	-11.5%	/	-19.3%	-29.1	/	?
COc1ccc(NC(=O)c2cc(-c3cc(F)ccc3OC(C)C)n[nH]2)cc1OC	/	/	/	-24.9	/	/
CN(C)CC(CCC(CN(C)C)C(=O)c1ccccc1)C(=O)c1ccccc1 (stereo unspecified)	6.57µM*	-30.5%	?	/	12.6µM*	13.1µM*
CCCNCc1cc(OC)c(OCc2ccccc2)cc1Br	-15.0%	-17.7%[46.1 µM]	?	-23.5	11.2µM*	-1.9%
CCc1nc2ccc(C(=O)NCc3ccccc3C)cc2nc1CC	/	?	/	16.3	/	/
COc1ccc(CNC(=O)CCCN2C(=O)c3cccnc3Oc3ccc(Cl)cc32)cc1	/	-3.7%[46.1 µM]	/	0.0	/	/
Fc1ccc(C2CCNCC2COc2ccc3c(c2)OCO3)cc1 (stereo unspecified)	?	?	14.1µM*	-33.8	?	?
O=C(COC(=O)/C=C/c1ccccc1)NNC(=O)c1ccc([N+](=O)[O-])cc1	26.8%	-5.3%	-9.5%[8.37 µM]	32.7	-9.0%	28.7%
COc1ccc(C(=O)c2c(-c3ccc(OC)cc3)oc3ccc(-c4cc(OC)c(OC)c(OC)c4)cc23)cc1	/	/	?	-15.6	/	/
Cc1cccc(N(C(=O)c2nsc(Cl)c2Cl)C(C(=O)NC2CCCC2)c2ccc(O)cc2)c1C (stereo unspecified)	7.38µM*	7.31µM*	?	?	?	?
Nc1cc2c(cc1Br)[nH]c(=O)c1ccccc12	/	?	?	-89.0*	?	/
O=C1C2CC=C(Cl)CC2C(=O)N1CCCCCCN1C(=O)C2CC=C(Cl)CC2C1=O (stereo unspecified)	/	?	-13.2%	-27.8	-15.9%	11.7µM*
Cc1cccc(N(C(=O)c2ccco2)C(C(=O)NC2CCCC2)c2cccnc2)c1C (stereo unspecified)	?	-5.9%[46.1 µM]	12.3%	-20.2	-26.6%[46.1 µM]	20.8%
NC(=O)CN1CCN(Cc2ccc3c(c2)OCO3)CC1	6.5%	-22.2%	15.9%	28.0	?	11.7µM*
COc1ccc(N2CCN(C(=O)CSc3nc(-c4ccc(C(C)C)cc4)no3)CC2)cc1	/	14.8%[46.1 µM]	/	2.9	/	/
Cc1ccc(CN2C(=O)C(C)Nc3ncnc(N4CCN(c5ccccn5)CC4)c32)cc1 (stereo unspecified)	11.7µM*	/	?	-4.0	/	11.7µM*

Assay outcomes: PubChem, National Center for Advancing Translational Sciences (NCATS)
